In article PMC11006913:
Substitutions are numbered along the chain they refer to.

What was measured:
Test in all cases: PBM; 200 nM protein, PBS
Conditions in all cases: dsDNA, one strand shown
HOXB9 [1] = biological target: HOXB9 (Homo sapiens, UniProt P17482 171-250, T197M)
HOXC9 [2] = biological target: HOXC9 (Homo sapiens, UniProt P31274 178-260, K195R)
VENTX = biological target: T1, VENTX (Homo sapiens, UniProt O95231 78-163)
T1 sequence: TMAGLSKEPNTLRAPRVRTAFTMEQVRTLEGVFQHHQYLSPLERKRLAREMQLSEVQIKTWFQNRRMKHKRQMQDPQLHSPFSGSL

HOXA7 [3] = biological target: HOXA7 (Homo sapiens, UniProt P31268 116-202)
HOXC10 [4] = biological target: HOXC10 (Homo sapiens, UniProt Q9NYD6 254-340)
PAX4 [5] = biological target: T2, PAX4 (Homo sapiens, UniProt O43316 9-242, R200K)
T2 sequence: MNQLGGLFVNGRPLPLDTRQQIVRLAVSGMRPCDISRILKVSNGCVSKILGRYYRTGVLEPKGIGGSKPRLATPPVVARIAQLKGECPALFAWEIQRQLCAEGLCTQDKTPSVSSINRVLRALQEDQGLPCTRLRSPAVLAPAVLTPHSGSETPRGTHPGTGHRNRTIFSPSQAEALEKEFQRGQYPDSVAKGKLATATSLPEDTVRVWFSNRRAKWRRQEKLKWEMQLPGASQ

PAX4 [6] = biological target: T3, PAX4 (Homo sapiens, UniProt O43316 9-242)
T3 sequence: T2 sequence with K192R

HOXB9 [7] = biological target: HOXB9 (Homo sapiens, UniProt P17482 171-250)
HOXC9 [8] = biological target: HOXC9 (Homo sapiens, UniProt P31274 178-260)
HOXC9 [9] = biological target: HOXC9 (Homo sapiens, UniProt P31274 178-260, R193K)
PAX4 [10] = biological target: T4, PAX4 (Homo sapiens, UniProt O43316 9-242, F177V)
T4 sequence: T2 sequence with F169V, K192R

HOXC10 [11] = biological target: HOXC10 (Homo sapiens, UniProt Q9NYD6 254-340, K271E)
PAX4 [12] = biological target: T5, PAX4 (Homo sapiens, UniProt O43316 9-242, F177Y)
T5 sequence: T2 sequence with F169Y, K192R

VAX1 = VAX1 (Homo sapiens, UniProt Q5SQQ9 86-172)
HOXB9 [13] = biological target: HOXB9 (Homo sapiens, UniProt P17482 171-250, R186Q)
HOXC9 [14] = biological target: HOXC9 (Homo sapiens, UniProt P31274 178-260, R222W)
PAX4 [15] = biological target: T6, PAX4 (Homo sapiens, UniProt O43316 9-242, R227W)
T6 sequence: T2 sequence with K192R, R219W

HOXA2 [16] = biological target: HOXA2 (Homo sapiens, UniProt O43364 129-215, Y150S)
HOXA7 [17] = biological target: HOXA7 (Homo sapiens, UniProt P31268 116-202, W177C)
HOXA2 [18] = biological target: HOXA2 (Homo sapiens, UniProt O43364 129-215)
HOXA2 (Homo sapiens, UniProt O43364 129-215), sequence (O43364 129-215): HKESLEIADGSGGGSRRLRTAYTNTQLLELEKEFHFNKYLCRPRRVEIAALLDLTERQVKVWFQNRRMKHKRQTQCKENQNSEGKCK

HOXB9 (Homo sapiens, UniProt P17482 171-250, R186Q), sequence (P17482 171-250 R186Q): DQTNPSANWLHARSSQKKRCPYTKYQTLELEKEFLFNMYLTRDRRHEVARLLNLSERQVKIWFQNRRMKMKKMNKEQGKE
HOXA7 (Homo sapiens, UniProt P31268 116-202), sequence (P31268 116-202): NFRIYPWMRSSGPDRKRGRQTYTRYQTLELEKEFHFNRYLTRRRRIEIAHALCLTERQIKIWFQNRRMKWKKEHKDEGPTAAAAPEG
HOXC10 (Homo sapiens, UniProt Q9NYD6 254-340), sequence (Q9NYD6 254-340): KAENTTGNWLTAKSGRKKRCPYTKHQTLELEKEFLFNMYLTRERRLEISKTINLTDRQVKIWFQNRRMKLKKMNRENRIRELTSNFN
VAX1, sequence (Q5SQQ9 86-172): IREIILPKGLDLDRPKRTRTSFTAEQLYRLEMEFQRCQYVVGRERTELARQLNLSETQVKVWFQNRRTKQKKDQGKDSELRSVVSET
HOXB9 (Homo sapiens, UniProt P17482 171-250), sequence (P17482 171-250): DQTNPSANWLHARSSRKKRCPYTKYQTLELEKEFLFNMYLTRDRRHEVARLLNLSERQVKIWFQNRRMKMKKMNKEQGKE
HOXC9 (Homo sapiens, UniProt P31274 178-260), sequence (P31274 178-260): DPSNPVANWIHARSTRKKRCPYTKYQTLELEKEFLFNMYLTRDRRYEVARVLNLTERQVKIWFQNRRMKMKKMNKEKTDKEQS
HOXC9 (Homo sapiens, UniProt P31274 178-260, R222W), sequence (P31274 178-260 R222W): as the sequence (P31274 178-260) above, with R45W counted along it
HOXC9 (Homo sapiens, UniProt P31274 178-260, R193K), sequence (P31274 178-260 R193K): as the sequence (P31274 178-260) above, with R16K counted along it
HOXC9 (Homo sapiens, UniProt P31274 178-260, K195R), sequence (P31274 178-260 K195R): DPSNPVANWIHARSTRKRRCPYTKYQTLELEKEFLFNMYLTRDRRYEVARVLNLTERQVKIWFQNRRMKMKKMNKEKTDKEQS
HOXC10 (Homo sapiens, UniProt Q9NYD6 254-340, K271E), sequence (Q9NYD6 254-340 K271E): as the sequence (Q9NYD6 254-340) above, with K18E counted along it
HOXB9 (Homo sapiens, UniProt P17482 171-250, T197M), sequence (P17482 171-250 T197M): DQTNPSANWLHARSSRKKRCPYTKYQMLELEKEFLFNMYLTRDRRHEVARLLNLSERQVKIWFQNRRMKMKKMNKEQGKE
HOXA7 (Homo sapiens, UniProt P31268 116-202, W177C), sequence (P31268 116-202 W177C): as the sequence (P31268 116-202) above, with W62C counted along it
HOXA2 (Homo sapiens, UniProt O43364 129-215, Y150S), sequence (O43364 129-215 Y150S): as the sequence (O43364 129-215) above, with Y22S counted along it

Row | Sequence | binding signal (HOXB9 [1]) | binding signal (HOXC9 [2]) | binding signal (VENTX) | binding signal (HOXA7 [3]) | binding signal (HOXC10 [4]) | binding signal (PAX4 [5]) | binding signal (PAX4 [6]) | binding signal (HOXB9 [7]) | binding signal (HOXC9 [8]) | binding signal (HOXC9 [9]) | binding signal (PAX4 [10]) | binding signal (HOXC10 [11]) | binding signal (PAX4 [12]) | binding signal (VAX1) | binding signal (HOXB9 [13]) | binding signal (HOXC9 [14]) | binding signal (PAX4 [15]) | binding signal (HOXA2 [16]) | binding signal (HOXA7 [17]) | binding signal (HOXA2 [18])
1 | AATTAATT | 10.3 upbm affinity estimate (log intensity, higher = more binding, comparable within an allelic series) | 12.9 upbm affinity estimate (log intensity, higher = more binding, comparable within an allelic series) | 12.5 upbm affinity estimate (log intensity, higher = more binding, comparable within an allelic series) | 11.9 upbm affinity estimate (log intensity, higher = more binding, comparable within an allelic series) | 12.2 upbm affinity estimate (log intensity, higher = more binding, comparable within an allelic series) | 12.1 upbm affinity estimate (log intensity, higher = more binding, comparable within an allelic series) | 12.7 upbm affinity estimate (log intensity, higher = more binding, comparable within an allelic series) | 12.2 upbm affinity estimate (log intensity, higher = more binding, comparable within an allelic series) | 12.8 upbm affinity estimate (log intensity, higher = more binding, comparable within an allelic series) | 12.8 upbm affinity estimate (log intensity, higher = more binding, comparable within an allelic series) | 10.9 upbm affinity estimate (log intensity, higher = more binding, comparable within an allelic series) | 12.2 upbm affinity estimate (log intensity, higher = more binding, comparable within an allelic series) | 11.6 upbm affinity estimate (log intensity, higher = more binding, comparable within an allelic series) | 13.3 upbm affinity estimate (log intensity, higher = more binding, comparable within an allelic series) | 11.9 upbm affinity estimate (log intensity, higher = more binding, comparable within an allelic series) | 11.2 upbm affinity estimate (log intensity, higher = more binding, comparable within an allelic series) | 11.3 upbm affinity estimate (log intensity, higher = more binding, comparable within an allelic series) | 11 upbm affinity estimate (log intensity, higher = more binding, comparable within an allelic series) | 8.91 upbm affinity estimate (log intensity, higher = more binding, comparable within an allelic series) | 12.8 upbm affinity estimate (log intensity, higher = more binding, comparable within an allelic series)
2 | ATTAATTG | 10.3 upbm affinity estimate (log intensity, higher = more binding, comparable within an allelic series) | 12.8 upbm affinity estimate (log intensity, higher = more binding, comparable within an allelic series) | 12.8 upbm affinity estimate (log intensity, higher = more binding, comparable within an allelic series) | 12 upbm affinity estimate (log intensity, higher = more binding, comparable within an allelic series) | 12.2 upbm affinity estimate (log intensity, higher = more binding, comparable within an allelic series) | 11.8 upbm affinity estimate (log intensity, higher = more binding, comparable within an allelic series) | 12.4 upbm affinity estimate (log intensity, higher = more binding, comparable within an allelic series) | 12.2 upbm affinity estimate (log intensity, higher = more binding, comparable within an allelic series) | 12.9 upbm affinity estimate (log intensity, higher = more binding, comparable within an allelic series) | 12.7 upbm affinity estimate (log intensity, higher = more binding, comparable within an allelic series) | 10.7 upbm affinity estimate (log intensity, higher = more binding, comparable within an allelic series) | 12.2 upbm affinity estimate (log intensity, higher = more binding, comparable within an allelic series) | 11.2 upbm affinity estimate (log intensity, higher = more binding, comparable within an allelic series) | 13.2 upbm affinity estimate (log intensity, higher = more binding, comparable within an allelic series) | 11.8 upbm affinity estimate (log intensity, higher = more binding, comparable within an allelic series) | 11.2 upbm affinity estimate (log intensity, higher = more binding, comparable within an allelic series) | 11 upbm affinity estimate (log intensity, higher = more binding, comparable within an allelic series) | 11 upbm affinity estimate (log intensity, higher = more binding, comparable within an allelic series) | 8.87 upbm affinity estimate (log intensity, higher = more binding, comparable within an allelic series) | 12.6 upbm affinity estimate (log intensity, higher = more binding, comparable within an allelic series)
3 | CAATTAAA | 10.2 upbm affinity estimate (log intensity, higher = more binding, comparable within an allelic series) | 12.9 upbm affinity estimate (log intensity, higher = more binding, comparable within an allelic series) | 12.3 upbm affinity estimate (log intensity, higher = more binding, comparable within an allelic series) | 11.8 upbm affinity estimate (log intensity, higher = more binding, comparable within an allelic series) | 12.5 upbm affinity estimate (log intensity, higher = more binding, comparable within an allelic series) | – | – | 12.3 upbm affinity estimate (log intensity, higher = more binding, comparable within an allelic series) | 12.9 upbm affinity estimate (log intensity, higher = more binding, comparable within an allelic series) | 12.8 upbm affinity estimate (log intensity, higher = more binding, comparable within an allelic series) | – | 12.3 upbm affinity estimate (log intensity, higher = more binding, comparable within an allelic series) | – | 12.8 upbm affinity estimate (log intensity, higher = more binding, comparable within an allelic series) | 12 upbm affinity estimate (log intensity, higher = more binding, comparable within an allelic series) | 11.3 upbm affinity estimate (log intensity, higher = more binding, comparable within an allelic series) | – | – | 8.84 upbm affinity estimate (log intensity, higher = more binding, comparable within an allelic series) | –
4 | ATTAATAG | 10.1 upbm affinity estimate (log intensity, higher = more binding, comparable within an allelic series) | 12.7 upbm affinity estimate (log intensity, higher = more binding, comparable within an allelic series) | – | 11.6 upbm affinity estimate (log intensity, higher = more binding, comparable within an allelic series) | 12.2 upbm affinity estimate (log intensity, higher = more binding, comparable within an allelic series) | – | – | 11.9 upbm affinity estimate (log intensity, higher = more binding, comparable within an allelic series) | 12.6 upbm affinity estimate (log intensity, higher = more binding, comparable within an allelic series) | 12.6 upbm affinity estimate (log intensity, higher = more binding, comparable within an allelic series) | – | 12 upbm affinity estimate (log intensity, higher = more binding, comparable within an allelic series) | – | 12.6 upbm affinity estimate (log intensity, higher = more binding, comparable within an allelic series) | 11.7 upbm affinity estimate (log intensity, higher = more binding, comparable within an allelic series) | 11.1 upbm affinity estimate (log intensity, higher = more binding, comparable within an allelic series) | – | – | 9.03 upbm affinity estimate (log intensity, higher = more binding, comparable within an allelic series) | –
